From PubChem BioAssay (NCATS)
Unmarked numbers belong to inactive results. Active and inactive are the calls of the source. The call rests on the fitted dose curve; in most records, active means well fitted curve in the direction sought with a large enough effect (not every such curve was filed as active); inconclusive means small, poorly fitted or top-dose-only effect, or effect the other way, or another doubt; inactive means no such curve, though single readings can be large or run the other way.

target: Pyruvate kinase PKM (Homo sapiens) (UniProt P14618); experiment: qHTS Assay for Activators of Human Muscle Pyruvate Kinase (AID 954); details: purified human muscle pyruvate kinase, luciferase-coupled luminescence, 1 h; series mostly up to 57.5 µM; activity change, negative = inhibition: at the top concentration;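 further: 0% = uninhibited enzyme and -100% = no enzyme or full thiadiazolimine inhibition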
Sequence (P14618 whole entry, looked up): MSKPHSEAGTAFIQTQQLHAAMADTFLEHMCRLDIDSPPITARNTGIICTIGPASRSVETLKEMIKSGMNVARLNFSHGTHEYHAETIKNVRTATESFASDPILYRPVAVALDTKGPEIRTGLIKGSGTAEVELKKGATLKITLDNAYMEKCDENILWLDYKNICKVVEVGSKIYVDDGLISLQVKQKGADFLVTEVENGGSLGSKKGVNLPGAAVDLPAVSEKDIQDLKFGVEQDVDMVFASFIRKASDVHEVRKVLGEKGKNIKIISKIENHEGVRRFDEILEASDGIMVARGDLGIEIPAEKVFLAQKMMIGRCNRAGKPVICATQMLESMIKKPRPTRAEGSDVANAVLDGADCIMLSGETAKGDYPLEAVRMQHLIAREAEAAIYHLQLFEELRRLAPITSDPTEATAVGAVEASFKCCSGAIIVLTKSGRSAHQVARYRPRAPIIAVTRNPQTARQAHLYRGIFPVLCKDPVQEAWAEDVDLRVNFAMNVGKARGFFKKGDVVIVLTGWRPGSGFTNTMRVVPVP
Description: NIH Molecular Libraries Screening Centers Network [MLSCN]
NIH Chemical Genomics Center [NCGC]
Wael M. Rabeh, Lyudmila Nedyalkova and Hee-Wan Park [Structural Genomics Consortium, 100 College St. Toronto, Ontario, Canada]
Human pyruvate kinase muscle 2 enzyme was supplied as a highly purified (>95% pure) preparation by the Structural Genomics Consortium in Toronto (Ontario, Canada) and was assayed for its ability to generate ATP from ADP using phosphoenolpyruvate (PEP) as a substrate. ATP generation was detected in a coupled reaction by luciferase-mediated luminescence, an ATP-dependent process. Pyruvate kinase substrates, PEP and ADP, were present in the assay at Km and approximately […]-fold below Km respectively. The enzyme was assayed at an intermediate level of activity to screen for inhibitors and activators.
NCGC Assay Protocol Summary:
Three uL of substrate mix (final concentration, 50 mM imidazole pH 7.2, 50 mM KCl, 7 mM MgCl2, 0.5 mM PEP, 0.1 mM ADP, 0.01% Tween 20, 0.05% BSA) was dispensed into 1536 well plates. 23 nL of compound were delivered by a pin tool and 1 uL of enzyme mix (final concentration, 0.1 nM pyruvate kinase, 50 mM imidazole pH 7.2, 0.05% BSA) was added. Plates were incubated at room temperature for 1 hour. Two uL of detection and kinase stop mix (PKLight, Cambrex) was added, the plates centrifuged, and luminescence read by a ViewLux (Perkin Elmer) at 5 second exposure/plate. Data were normalized to the uninhibited and AC100 inhibition (no enzyme or 110 uM N-methyl-2,3-diphenyl-1,2,4-thiadiazol-5-imine; CID: 682802; LOPAC-S-4063). To monitor activation, 0.3 nM pyruvate kinase was included in one control column.

Compound	activity change, negative = inhibition [%]	outcome
O=C1N=C(O)CN1/N=C\c1ccc(-c2ccc([N+](=O)[O-])cc2)o1	-17	–
C[C@@H](CCc1ccc(O)cc1)NCCc1ccc(O)c(O)c1	-16	–
S=C(S)O[C@@H]1C[C@@H]2C[C@H]1[C@@H]1CCC[C@H]21	-18.5	–
C#C[C@]1(O)CC[C@H]2[C@H]3CCC4=Cc5oncc5C[C@]4(C)[C@@H]3CC[C@]21C	-24	–
CC[C@H](C)C(=O)O[C@H]1CCC=C2C=C[C@H](C)[C@H](CC[C@@H]3C[C@H](O)CC(=O)O3)[C@H]21	-8.96	–
O=C(O)[C@H]1CCCNC1	-19.2	–
CC(C)(C)NC[C@H](O)c1ccc(O)c(CO)c1	–	inactive
C[C@@H]([C@H](O)c1ccc(O)cc1)N1CCC(Cc2ccccc2)CC1	2.12	–
C=CCN1CCc2cc(O)c(O)cc2[C@H](c2ccccc2)C1	4.55	–
CCn1ccnc1C[C@@H]1COc2ccccc2O1	-15	–
COc1cc2nc(N3CCN(C(=O)[C@H]4CCCO4)CC3)nc(N)c2cc1OC	-10.5	–
CC(C)NC[C@H](O)c1ccc(NS(C)(=O)=O)cc1	-13.7	–
NC(N)=NN=Cc1c(Cl)cccc1Cl	-14.4	–
C[N+](C)(C)CCC(=O)c1cccc2ccccc12	-27.6	–
CCN(Cc1ccncc1)C(=O)[C@@H](CO)c1ccccc1	-7.97	–
CNC(=O)Oc1ccc2c(c1)[C@@]1(C)CCN(C)[C@@H]1N2C	-7.14	–
COCCOC(=O)C1=C(C)NC(C)=C(C(=O)OC(C)C)[C@@H]1c1cccc([N+](=O)[O-])c1	-10.9	–
O=Nc1c(-c2c(O)[nH]c3ccccc23)[nH]c2ccccc12	-81.9	–
COc1ccc(CCN(C)CCC[C@@](C#N)(c2ccc(OC)c(OC)c2)C(C)C)cc1OC	7.28	–
CCCCOc1cc(C[C@@H]2CNC(=O)N2)ccc1OC	-28	–

Compound	activity change, negative = inhibition [%]	outcome
CC(N)=NCCC[C@H](N)C(=O)O	-20.7	–
C[C@@H]1CCN=C(N)S1	-10.7	–
O=C(OCCN1CCCCC1)c1c[nH]c2ccccc12	-13.7	–
C1CCC(N=C(NC23CC4CC(CC(C4)C2)C3)N2CCOCC2)CC1	-13.1	–
CCOC(=O)[C@@]12C[C@@H]1/C(=N/O)c1ccccc1O2	-22.2	–
CC[C@H](C)N(C)C(=O)c1cc2ccccc2c(-c2ccccc2Cl)n1	-3.7	–
N#C/C(=C\c1ccc(O)c(O)c1)C(=O)Nc1ccccc1	-61.5	–
CCCCCCCCCCCCCCCC(=O)O[C@H](CC(=O)O)C[N+](C)(C)C	-2.81	–
CC(C)NC[C@@H](O)COc1ccc(CCOCC2CC2)cc1	-4.57	–
CC(C)(C)c1ccc(S(=O)(=O)/C=C\C#N)cc1	-4.11	–
O=C(O)c1cc(=O)c2ccc(Cl)cc2[nH]1	-21.8	–
CC(=O)N[C@@H](C(=O)O)C(C)(C)SN=O	-23.7	–
S=C(Nc1ccccc1)Nc1nccs1	-43.8	–
CCCn1c(=O)c2[nH]c(-c3ccc(OCC(=O)Nc4ccc(C#N)cc4)cc3)nc2n(CCC)c1=O	-8.32	–
NS(=O)(=O)c1cc2c(cc1Cl)N[C@@H]([C@@H]1C[C@@H]3C=C[C@H]1C3)NS2(=O)=O	13.6	–
C[C@H](N=C(NC#N)Nc1ccncc1)C(C)(C)C	4.78	–
CC(C)(C)NC[C@H](O)COc1cccc2[nH]c(=O)[nH]c12	-14	–
CCCCCCCCCCCCC/C=C\[C@@H](O)[C@@H](N)CO	-18.2	–
CC#CCOC(=O)c1c(C)nc2sc3c(c2c1N)CC[C@@H](O)C3	-26.3	–
CSc1ccc2c(c1)[C@H](N1CCN(C)CC1)Cc1ccccc1S2	-8.53	–
